Laboratory results reported in PubChem BioAssay (Tox21).
A number with no mark means an inactive call. Records with an inconclusive call do not appear. A call without a number means that no potency is given here. Activity calls are given as the source filed them. Unless noted, calls come from the whole dose curve; as a rule, active = well fitted curve in the direction sought with a large enough effect in the repeat runs; inconclusive = weak or mixed curves; inactive = no such curve, though single readings can be large; an effect the other way counts as inactive or inconclusive.

Assays:
[1] = qHTS assay to identify small molecule antagonists of the estrogen receptor alpha (ER-alpha) signaling pathway using the BG1 cell line in the presence of 0.1 nM 17-beta-estradiol - cell viability counter screen (AID 1259241); note: nearly all actives have a fitted effect of over 40% in size; note: potency is the fitted concentration of half-maximal effect
In short: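 Measures cytotoxicity alongside the ER-alpha antagonist readout: VM7Luc4E2 cells, charcoal-stripped serum, 0.1 nM 17beta-estradiol final, 22 hr compound incubation at 37C, CellTiter-Fluor fluorescence.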

[2] = qHTS assay to identify small molecule antagonists of the androgen receptor (AR) signaling pathway using the MDA cell line in the presence of 0.5 nM R1881 - cell viability counter screen (AID 1259242); note: nearly all actives have a fitted effect of over 45% in size; note: potency is the fitted concentration of half-maximal effect
In short: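 Fluorescence from CellTiter-Fluor, which reports protease activity of live cells, was read 30 min after reagent addition to MDA-kb2 cells that had been incubated 16 hr with compound and 0.5 nM R1881.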

[3] = molecular target: Estrogen receptor (Homo sapiens) (UniProt P03372); assay: qHTS assay to identify small molecule antagonists of the estrogen receptor alpha (ER-alpha) signaling pathway using the BG1 cell line in the presence of 0.1 nM 17-beta-estradiol (AID 1259244); note: nearly all actives have a fitted effect of over 50% in size
Estrogen receptor (Homo sapiens), sequence (P03372 whole entry, looked up): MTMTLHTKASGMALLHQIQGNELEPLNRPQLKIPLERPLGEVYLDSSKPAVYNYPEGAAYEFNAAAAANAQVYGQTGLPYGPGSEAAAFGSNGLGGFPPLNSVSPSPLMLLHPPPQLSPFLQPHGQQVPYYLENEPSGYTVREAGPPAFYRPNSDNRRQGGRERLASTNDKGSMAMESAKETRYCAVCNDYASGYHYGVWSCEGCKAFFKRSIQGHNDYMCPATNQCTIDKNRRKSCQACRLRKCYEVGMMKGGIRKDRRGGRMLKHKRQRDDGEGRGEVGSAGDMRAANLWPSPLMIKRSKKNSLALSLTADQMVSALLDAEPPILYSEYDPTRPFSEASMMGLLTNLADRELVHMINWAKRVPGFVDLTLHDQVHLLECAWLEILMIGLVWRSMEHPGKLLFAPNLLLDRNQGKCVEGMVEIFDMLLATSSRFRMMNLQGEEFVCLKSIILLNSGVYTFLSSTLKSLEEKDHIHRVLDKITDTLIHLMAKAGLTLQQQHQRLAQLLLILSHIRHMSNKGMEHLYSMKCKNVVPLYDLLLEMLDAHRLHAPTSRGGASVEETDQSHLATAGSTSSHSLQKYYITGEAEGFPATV
In short: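 Quantitative high-throughput screen in VM7Luc4E2 cells: compound plus 0.1 nM E2 (final), 22 h, 37C, 5% CO2; ONE-Glo added, 30 min room temperature, luminescence measured.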

[4] = qHTS assay to identify small molecule phospholipidosis (PLD) inducers (AID 1259344; active = well fitted curve in the direction sought with a large enough effect; an effect the other way counts as inactive or inconclusive)
In short: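 Phospholipidosis is scored by imaging LipidTOX-stained pits in HepG2 cells exposed to compound for 24 h at 37 C; pit counts and integrated intensities per well and per cell serve as outputs.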

[5] = qHTS assay to identify small molecule HDAC inhibitors (AID 1259364); note: nearly all actives have a fitted effect of over 45% in size; note: potency is the fitted concentration of half-maximal effect
In short: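 Endogenous HDAC class I/II activity was measured in wild-type HCT-116 cells by HDAC-Glo luminescence after 2 h compound treatment.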

[6] = qHTS assay to identify small molecule HDAC inhibitors - cell viability counter screen (AID 1259365); note: series mostly up to about 92 µM; nearly all actives have a fitted effect of over 50% in size
In short: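 Following a 2hr exposure of overnight-plated wild-type HCT-116 cells to DMSO-delivered compounds, CellTiter-Glo was added and luminescence recorded after 30min at room temperature.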

[7] = qHTS assay to identify small molecule agonists of the sonic hedgehog signaling (Shh) pathway - cell viability counter screen (AID 1259366); note: nearly all actives have a fitted effect of over 50% in size; note: potency is the fitted concentration of half-maximal effect
In short: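 After a 4hr attachment at 37C, NIH/3T3 cells bearing an integrated Gli1-driven luciferase reporter were dosed with compounds. Treatment lasted 24hr, with the final hour including CellTiter-Fluor for a fluorescence viability measurement.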

[8] = qHTS assay to identify small molecule antagonists of the sonic hedgehog signaling (Shh) pathway - cell viability counter screen (AID 1259367); note: nearly all actives have a fitted effect of over 55% in size; note: potency is the fitted concentration of half-maximal effect
In short: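 Cells: 3T3 Gli1-Luc, 2,000/well, 4 hr pre-incubation. Compounds in DMSO, then conditioned medium. Incubation 24 hr, 37C, 5% CO2. CellTiter-Fluor at 23 hr, 1 hr, fluorescence.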

[9] = qHTS assay to identify small molecule agonists of the sonic hedgehog signaling (Shh) pathway (AID 1259368; calls by dose curve;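 note: NIH/3T3-derived 3T3Gli1-Luc cells carrying a stable Gli1-driven firefly luciferase reporter; series mostly up to about 92 µM; nearly all actives have a fitted effect of over 15% in size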)
In short: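 Luminescent signal was taken as a measure of Gli1-controlled luciferase expression in stably transfected NIH/3T3-derived cells that had been treated for 24 hr with compounds delivered in DMSO.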

[10] = qHTS assay to identify small molecule antagonists of the sonic hedgehog signaling (Shh) pathway (AID 1259369; calls by dose curve; note: nearly all actives have a fitted effect of over 45% in size; note: potency is the fitted concentration of half-maximal effect)
In short: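 Screening used 3T3Gli1-Luc cells at 2,000 per well, compounds delivered in DMSO, and conditioned medium as agonist stimulus; plates incubated 24hr at 37 C and 5% CO2 before a 30min luciferase step.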

[11] = molecular target: Estrogen receptor beta (Homo sapiens) (UniProt Q92731); assay: qHTS assay to identify small molecule agonists of the estrogen receptor beta (ER-beta) signaling pathway (AID 1259377; active = well fitted activation curve with a large enough effect in the signal ratio in the repeat runs, not every such curve was filed as active; the % refers to the signal ratio)
Estrogen receptor beta (Homo sapiens), sequence (Q92731 whole entry, looked up): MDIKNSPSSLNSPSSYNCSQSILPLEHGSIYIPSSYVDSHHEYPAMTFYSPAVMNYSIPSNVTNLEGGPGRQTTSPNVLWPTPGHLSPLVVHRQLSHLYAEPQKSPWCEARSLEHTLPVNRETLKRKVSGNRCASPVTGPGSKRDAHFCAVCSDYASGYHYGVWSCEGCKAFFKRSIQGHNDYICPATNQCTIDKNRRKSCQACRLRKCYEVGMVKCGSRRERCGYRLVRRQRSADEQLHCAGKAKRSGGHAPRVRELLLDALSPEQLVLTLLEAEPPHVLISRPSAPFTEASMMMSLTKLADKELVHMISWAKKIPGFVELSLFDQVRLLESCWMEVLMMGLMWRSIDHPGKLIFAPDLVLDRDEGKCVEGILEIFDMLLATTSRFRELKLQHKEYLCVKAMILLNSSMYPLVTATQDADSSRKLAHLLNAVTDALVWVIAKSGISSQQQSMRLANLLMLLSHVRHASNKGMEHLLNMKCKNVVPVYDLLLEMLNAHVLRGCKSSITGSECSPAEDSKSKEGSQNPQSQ
In short: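 In HEK293T cells bearing a UAS-beta-lactamase reporter under ER-beta control, DMSO-delivered compounds were incubated for 16 hr at 37C. Activity was detected as fluorescence 2 hours after LiveBLAzer B/G FRET substrate addition.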

[12] = molecular target: Estrogen receptor beta (Homo sapiens) (UniProt Q92731); assay: qHTS assay to identify small molecule antagonists of the estrogen receptor beta (ER-beta) signaling pathway (AID 1259378; active = well fitted inhibition curve with a large enough effect in the signal ratio in the repeat runs, not every such curve was filed as active; the % refers to the signal ratio)
In short: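 Antagonist mode: compounds added to beta-lactamase reporter HEK293T ER-beta-UAS cells stimulated with E2 (1nM final), 16 hr at 37C. LiveBLAzer B/G FRET substrate, 2 hours room temperature, fluorescence read-out.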

[13] = qHTS assay to identify small molecule agonists of the androgen receptor (AR) signaling pathway in the presence of an antagonist - cell viability counter screen (AID 1259379); note: nearly all actives have a fitted effect of over 25% in size; note: potency is the fitted concentration of half-maximal effect
In short: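 In MDA-kb2 cells (human breast carcinoma, MMTV-luciferase), compounds at 15 concentrations plus 3.0uM nilutamide; 16 hr, 37C, 0% CO2; CellTiter-Fluor fluorescence read for viability.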

[14] = qHTS assay to identify small molecule agonists of the estrogen receptor beta (ER-beta) signaling pathway - cell viability counter screen (AID 1259380); note: nearly all actives have a fitted effect of over 30% in size
In short: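 Viability of ER-beta-UAS-bla HEK293T cells was determined by CellTiter-Glo luminescence following 16 hr treatment with test compounds at 37C.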

[15] = qHTS assay to identify small molecule antagonists of the estrogen receptor beta (ER-beta) signaling pathway - cell viability counter screen (AID 1259382);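 note: HEK293T cells carrying ER-beta-UAS-bla reporter stimulated with estradiol; series mostly up to about 92 µM; nearly all actives have a fitted effect of over 55% in size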
In short: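 Tox21 10K library tested in qHTS format on ER-beta-bla HEK293T cells stimulated with 1nM E2; 16 hr treatment at 37C. Same-well CellTiter-Glo luminescence served as the cell viability measure.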

[16] = molecular target: Androgen receptor (Homo sapiens) (UniProt P10275); assay: qHTS assay to identify small molecule antagonists of the androgen receptor (AR) signaling pathway using the MDA cell line in the presence of 0.5 nM R1881 (AID 1259243); note: nearly all actives have a fitted effect of over 50% in size; note: potency is the fitted concentration of half-maximal effect
Androgen receptor (Homo sapiens), sequence (P10275 whole entry, looked up): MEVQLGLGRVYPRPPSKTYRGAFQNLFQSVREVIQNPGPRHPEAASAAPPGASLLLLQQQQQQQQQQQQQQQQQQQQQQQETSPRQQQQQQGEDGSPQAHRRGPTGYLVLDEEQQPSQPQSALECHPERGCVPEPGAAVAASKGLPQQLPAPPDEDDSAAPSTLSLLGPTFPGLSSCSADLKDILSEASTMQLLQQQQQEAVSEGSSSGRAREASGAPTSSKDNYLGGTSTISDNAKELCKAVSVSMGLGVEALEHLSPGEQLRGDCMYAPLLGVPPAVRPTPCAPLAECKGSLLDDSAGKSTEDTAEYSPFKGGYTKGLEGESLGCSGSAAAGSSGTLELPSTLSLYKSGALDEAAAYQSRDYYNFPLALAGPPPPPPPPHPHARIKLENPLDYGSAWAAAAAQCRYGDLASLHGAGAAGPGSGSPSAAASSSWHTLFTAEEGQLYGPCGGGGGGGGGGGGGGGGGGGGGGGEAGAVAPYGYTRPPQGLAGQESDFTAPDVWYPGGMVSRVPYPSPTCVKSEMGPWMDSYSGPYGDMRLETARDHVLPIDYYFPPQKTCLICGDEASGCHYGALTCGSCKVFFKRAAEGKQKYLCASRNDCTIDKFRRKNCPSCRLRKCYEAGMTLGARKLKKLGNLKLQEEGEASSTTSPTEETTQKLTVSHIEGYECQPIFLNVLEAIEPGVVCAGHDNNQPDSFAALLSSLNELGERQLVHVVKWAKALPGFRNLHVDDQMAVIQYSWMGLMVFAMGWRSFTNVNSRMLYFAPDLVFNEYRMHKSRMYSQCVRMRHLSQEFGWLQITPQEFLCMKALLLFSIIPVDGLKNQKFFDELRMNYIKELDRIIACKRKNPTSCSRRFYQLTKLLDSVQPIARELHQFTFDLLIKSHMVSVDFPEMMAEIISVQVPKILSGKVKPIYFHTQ
In short: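 Inhibition of R1881 (0.5 nM final) induced reporter signal was measured in human MDA-kb2 cells; note the MMTV promoter also responds to GR. Exposure lasted 16 hr at 37C.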

[17] = molecular target: Androgen receptor (Homo sapiens) (UniProt P10275); assay: qHTS assay to identify small molecule agonists of the androgen receptor (AR) signaling pathway in the presence of an antagonist (AID 1259381; calls by dose curve; note: nearly all actives have a fitted effect of over 15% in size; note: potency is the fitted concentration of half-maximal effect)
In short: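 Here, 15-concentration compound series were pin-transferred onto MDA-kb2 MMTV-luciferase cells already dosed with nilutamide (3.0uM final). After 16hr at 37C, ONE-Glo was added and luminescence read 30min later at room temperature.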

[18] = qHTS assay to identify small molecule agonists or antagonists of the thyroid stimulating hormone receptor (TSHR) signaling pathway - wild type cell line counter screen (AID 1259384; calls by dose curve)
In short: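 Counter screen in untransfected Hek293: compounds (15-point titration, triplicate) plus phosphodiesterase inhibitor Ro20-1724 added after 18 h plating; 30 min RT. Intracellular cAMP via competitive d2/cryptate immunoassay, 1 h incubation.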

[19] = molecular target: Thyrotropin receptor (Homo sapiens) (UniProt P16473); assay: qHTS assay to identify small molecule antagonists of the thyroid stimulating hormone receptor (TSHR) signaling pathway (AID 1259385; calls by dose curve; note: nearly all actives have a fitted effect of over 20% in size; note: potency is the fitted concentration of half-maximal effect)
Thyrotropin receptor (Homo sapiens), sequence (P16473 whole entry, looked up): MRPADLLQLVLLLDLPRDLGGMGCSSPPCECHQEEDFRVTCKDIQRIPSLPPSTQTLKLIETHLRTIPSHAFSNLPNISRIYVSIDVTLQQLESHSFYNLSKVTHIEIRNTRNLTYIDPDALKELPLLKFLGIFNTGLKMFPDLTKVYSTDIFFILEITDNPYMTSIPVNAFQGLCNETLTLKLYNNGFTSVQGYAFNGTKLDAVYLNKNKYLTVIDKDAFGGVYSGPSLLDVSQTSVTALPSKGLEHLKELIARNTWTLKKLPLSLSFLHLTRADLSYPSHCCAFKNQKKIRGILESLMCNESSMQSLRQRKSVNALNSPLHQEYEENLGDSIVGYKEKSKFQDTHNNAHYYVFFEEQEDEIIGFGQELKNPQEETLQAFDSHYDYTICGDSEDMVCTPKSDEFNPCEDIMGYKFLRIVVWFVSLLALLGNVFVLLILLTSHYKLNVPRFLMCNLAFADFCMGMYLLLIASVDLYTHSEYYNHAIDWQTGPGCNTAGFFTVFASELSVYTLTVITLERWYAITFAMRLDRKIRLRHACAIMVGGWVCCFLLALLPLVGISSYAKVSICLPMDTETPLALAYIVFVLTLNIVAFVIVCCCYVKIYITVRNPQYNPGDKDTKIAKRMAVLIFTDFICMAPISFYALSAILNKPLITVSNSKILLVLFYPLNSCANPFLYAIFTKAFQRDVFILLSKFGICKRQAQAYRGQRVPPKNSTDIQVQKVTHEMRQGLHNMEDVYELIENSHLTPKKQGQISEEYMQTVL
In short: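 Antagonist mode: compound-treated TSHR-expressing HEK293 cells were stimulated with 1.5 ng/mL TSH (final) in presence of Ro20-1724 for 30 min at RT. HTRF cAMP detection after 1 h; each compound tested at 15 concentrations, triplicate.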

[20] = molecular target: Estrogen receptor (Homo sapiens) (UniProt P03372); assay: qHTS assay to identify small molecule agonists of the estrogen receptor alpha (ER-alpha) signaling pathway in the presence of an antagonist (AID 1259383; calls by dose curve; note: top concentration of the series differs between compounds; nearly all actives have a fitted effect of over 15% in size)
In short: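 In VM7Luc4E2 cells, 4,000 per well, compounds at 15 concentrations were co-incubated 22hr at 37C with 10.0nM final ICI-182,780. Luminescence from the stably transfected 4×ERE-luciferase reporter was recorded 30min after ONE-Glo addition.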

Row | Compound | Potency [1] | Potency [2] | Potency [3] | Potency [4] | Potency [5] | outcome [6] | Potency [7] | Potency [8] | outcome [9] | Potency [10] | Potency [11] | Potency [12] | Potency [13] | Potency [14] | Potency [15] | Potency [16] | Potency [17] | Potency [18] | Potency [19] | Potency [20]
1 | CCCCOc1cc(C(=O)OCCN(CC)CC)ccc1N | inactive | inactive | inactive | inactive | inactive | inactive | inactive | inactive | inactive | inactive | inactive | inactive | inactive | inactive | inactive | – | – | – | – | –
2 | CCOc1nc2cccc(C(=O)O)c2n1Cc1ccc(-c2ccccc2-c2nn[nH]n2)cc1 | inactive | inactive | inactive | inactive | inactive | – | inactive | inactive | inactive | inactive | inactive | inactive | inactive | – | inactive | inactive | inactive | inactive | inactive | –
3 | CC(C)(Oc1ccc(Cl)cc1)C(=O)OCCCOC(=O)C(C)(C)Oc1ccc(Cl)cc1 | inactive | inactive | inactive | – | inactive | inactive | – | – | inactive | inactive | inactive | inactive | inactive | inactive | inactive | inactive | inactive | inactive | 29.8 µM (active) | inactive
4 | C=C(C)C(=O)OCCOc1ccccc1 | inactive | inactive | inactive | – | 27.3 µM (active) | – | – | – | inactive | 43.3 µM (active) | – | inactive | inactive | – | inactive | inactive | inactive | inactive | inactive | inactive
5 | CCCCCCCC/C=C\CCCCCCCC(N)=O | inactive | inactive | – | – | inactive | inactive | inactive | inactive | inactive | inactive | inactive | – | inactive | – | inactive | inactive | inactive | – | – | –
6 | CCCCOC(O)CC (stereo not given) | inactive | inactive | inactive | – | inactive | inactive | – | inactive | inactive | inactive | inactive | inactive | inactive | – | inactive | inactive | inactive | inactive | – | inactive
7 | O=C1Nc2cc(Cl)ccc2Oc2ccccc21 | inactive | inactive | – | – | inactive | – | – | inactive | inactive | inactive | inactive | – | inactive | inactive | inactive | 4.22 µM (active) | inactive | inactive | inactive | –
8 | CC(=O)N(CC(=O)N(C)C)c1ccccc1 | inactive | inactive | – | – | inactive | inactive | inactive | inactive | inactive | inactive | inactive | inactive | inactive | inactive | inactive | inactive | – | inactive | inactive | –
9 | CC(C(=O)O)c1ccc(C(=O)c2ccccc2)s1 (stereo not given) | inactive | inactive | inactive | inactive | 6.68 µM (active) | – | inactive | inactive | inactive | inactive | – | – | inactive | – | inactive | inactive | – | – | – | –
10 | Cc1cc(C)c(S(=O)(=O)O)cc1N=Nc1cc(S(=O)(=O)O)c2ccccc2c1O | 54.5 µM (active) | 61.1 µM (active) | – | – | inactive | inactive | 27.3 µM (active) | 30.6 µM (active) | inactive | inactive | inactive | inactive | 27.3 µM (active) | inactive | inactive | inactive | inactive | inactive | inactive | –
11 | N[C@H]1C(O)O[C@H](CO)[C@H](O)[C@@H]1O (stereo not given in full) | inactive | inactive | inactive | – | inactive | inactive | – | inactive | inactive | inactive | inactive | inactive | inactive | inactive | inactive | inactive | inactive | – | inactive | –
12 | O=C(Cl)c1ccc([N+](=O)[O-])cc1 | inactive | inactive | inactive | – | inactive | – | inactive | inactive | inactive | – | inactive | inactive | inactive | inactive | inactive | inactive | inactive | inactive | inactive | inactive
13 | CC[C@]12CCCN3CCc4c(n(c5ccccc45)C(=O)C1)[C@@H]32 | inactive | inactive | – | inactive | inactive | inactive | – | – | inactive | – | inactive | inactive | – | – | – | inactive | 29.8 µM (active) | inactive | inactive | –
14 | CCC(C)N(C)C(=O)c1cc2ccccc2c(-c2ccccc2Cl)n1 (stereo not given) | inactive | inactive | – | – | inactive | inactive | – | – | inactive | inactive | – | – | inactive | – | inactive | 28 µM (active) | inactive | inactive | inactive | –
15 | NCCCN(CCO)CCO | inactive | inactive | – | – | inactive | inactive | inactive | inactive | inactive | inactive | – | – | inactive | inactive | inactive | inactive | inactive | inactive | inactive | inactive
16 | O=C(O)[C@@H]1[C@H]2C[C@H]3c4[nH]c5ccccc5c4CCN3C[C@@H]2CC[C@@H]1O | inactive | inactive | inactive | inactive | inactive | inactive | inactive | inactive | inactive | inactive | – | – | inactive | inactive | inactive | inactive | inactive | inactive | – | –
